Laboratory results published in PubChem BioAssay (Tox21).
Records with an inconclusive call do not appear. Calls of active or inactive are those of the source. Unless noted, calls come from the whole dose curve; as a rule, active = well fitted curve in the direction sought with a large enough effect in the repeat runs; inconclusive = weak or mixed curves; inactive = no such curve, though single readings can be large; an effect the other way counts as inactive or inconclusive.

What was measured:
[1] = qHTS assay to identify small molecule that activate the aryl hydrocarbon receptor (AhR) signaling pathway - cell viability counter screen (AID 743086);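 note: HepG2 liver cells carrying the AhR DRE luciferase reporter; series mostly up to about 70 µM; % is set by controls: 0 for no effect and ±100 for the full control effect; nearly all actives have a fitted effect of over 45% in size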
Procedure, shortened: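 Cytotoxicity counter screen: CellTiter-Fluor signal (30 min, 37 C) in 4000 HepG2 cells/well carrying the DRE-luciferase reporter, following 24 h compound exposure at 37 C.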

[2] = biological target: Peroxisome proliferator-activated receptor gamma (Homo sapiens) (UniProt P37231); assay: qHTS assay to identify small molecule agonists of the peroxisome proliferator-activated receptor gamma (PPARg) signaling pathway (AID 743094; active = well fitted activation curve with a large enough effect in the signal ratio in the repeat runs, not every such curve was filed as active; the % refers to the signal ratio; note: % is set by controls: 0 for no effect and ±100 for the full control effect)
Procedure, shortened: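 Reporter activation was scored by fluorescence of cleaved LiveBLAzer B/G substrate (1 h, room temperature) in PPARg-bla HEK293H cells previously treated 17 h at 37C with DMSO-dissolved compounds.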

[3] = biological target: Acetylcholinesterase (Homo sapiens) (UniProt P22303); assay: Acetylcholinesterase (AChE) small molecule antagonists: fluorescence cell-based qHTS assay (AID 1347398; calls by dose curve; note: % is set by controls: 0 for no effect and ±100 for the full control effect; nearly all actives have a fitted effect of over 50% in size); details: Potency: AChE activity; outcome: AChE activity
Procedure, shortened: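 Homogeneous quantitative HTS format. SH-SY5Y cells seeded at 2,000 per well settle overnight at 37 C. Compound pretreatment runs 30 min (37 C, 5% CO2); substrate/probe mix then reacts 40 min at RT before reading 490/520 nm.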

[4] = biological target: Acetylcholinesterase (Homo sapiens) (UniProt P22303); assay: Acetylcholinesterase (AChE) small molecule antagonists: enzyme-based qHTS assay with human liver microsomes (AID 1347399; calls by dose curve; note: % is set by controls: 0 for no effect and ±100 for the full control effect; nearly all actives have a fitted effect of over 60% in size); details: Potency: qHTS inhibition; outcome: qHTS inhibition
Procedure, shortened: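 Recombinant human AChE (50 mU/mL in the enzyme mix) and human liver microsomes (0.25 mg/mL final) were preincubated with compound and NADPH (0.25 mg/mL final) for 30 min at 37 C. Acetylthiocholine/DTNB was then added; thiocholine was read colorimetrically after 10 min at room temperature.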

Aromatase (Homo sapiens) = Aromatase (Homo sapiens) (UniProt P11511); assay: qHTS assay to identify aromatase inhibitors (AID 743083); note: series mostly up to about 70 µM; % is set by controls: 0 for no effect and ±100 for the full control effect; nearly all actives have a fitted effect of over 55% in size
[5] = biological target: Aryl hydrocarbon receptor (Homo sapiens) (UniProt P35869); assay: qHTS assay to identify small molecule that activate the aryl hydrocarbon receptor (AhR) signaling pathway (AID 743085);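 note: HG2L7.5c1 human HepG2 liver cells with stably integrated DRE-driven firefly reporter; series mostly up to about 70 µM; % is set by controls: 0 for no effect and ±100 for the full control effect; nearly all actives have a fitted effect of over 15% in size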
Procedure, shortened: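 HepG2 cells stably carrying a 20-DRE firefly luciferase reporter (HG2L7.5c1) treated with compound for 24 hr at 37C. Luciferase read by ONE-Glo luminescence, with CellTiter-Fluor viability read first.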

[6] = qHTS assay for small molecule agonists of the p53 signaling pathway (AID 651631; calls by dose curve; note: % is set by controls: 0 for no effect and ±100 for the full control effect; nearly all actives have a fitted effect of over 15% in size)
Procedure, shortened: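 HCT-116 cells carrying a beta-lactamase reporter under p53 response elements were dosed with compound for 16 h at 37 °C. LiveBLAzer B/G FRET substrate was then added for 2 h at room temperature, and fluorescence intensity was read to detect pathway agonism.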

[7] = qHTS assay for small molecules that induce genotoxicity in human embryonic kidney cells expressing luciferase-tagged ATAD5 (AID 651632); note: % is set by controls: 0 for no effect and ±100 for the full control effect; nearly all actives have a fitted effect of over 15% in size
Procedure, shortened: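 Quantitative HTS in HEK293T expressing luciferase-tagged ATAD5, whose levels rise upon DNA damage. Exposure ran 16 hr at 37C and 5% CO2, with luminescence read 30 min after Amplite addition at room temperature.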

[8] = qHTS assay for small molecules that induce genotoxicity in human embryonic kidney cells expressing luciferase-tagged ATAD5 - cell viability (AID 651634; calls by dose curve; note: % is set by controls: 0 for no effect and ±100 for the full control effect; nearly all actives have a fitted effect of over 25% in size)
Procedure, shortened: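 After 15.5 hr incubation with compound at 37C, 5% CO2, HEK293T ATAD5-luciferase cells received CellTiter-Fluor reagent; fluorescence intensity was quantified following 30 min at 37C.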

[9] = qHTS assay for small molecule disruptors of the mitochondrial membrane potential - cell viability (AID 720634; calls by dose curve;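 note: human HepG2 liver cancer cells; series mostly up to about 83 µM; % is set by controls: 0 for no effect and ±100 for the full control effect; nearly all actives have a fitted effect of over 20% in size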)
Procedure, shortened: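 ATP-based luminescent viability readout (CellTiter-Glo, 30 min, room temperature) in HepG2 cells multiplexed with the m-MPI membrane potential dye; compound exposure lasted 1 hr at 37 C.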

[10] = qHTS assay for small molecule disruptors of the mitochondrial membrane potential (AID 720635); note: % is set by controls: 0 for no effect and ±100 for the full control effect
Procedure, shortened: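 Mitochondrial membrane potential tracked with Mito-MPS dye, red aggregates (ex 540/em 590 nm) against green monomers (ex 490/em 535 nm). Compound treatment 1 hr at 37C, dye 30 min in HepG2.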

[11] = qHTS assay to test for compound auto fluorescence at 590 nm (red) in HepG2 cells (AID 720674); note: % is set by controls: 0 for no effect and ±100 for the full control effect
Procedure, shortened: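 1 hr compound incubation on HepG2 cells, 37 C, 5% CO2; plate read ex 540 nm / em 590 nm; intensities reported as Rose Bengal sodium equivalents.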

[12] = qHTS assay to test for compound auto fluorescence at 535 nm (green) in HepG2 cells (AID 720675); note: % is set by controls: 0 for no effect and ±100 for the full control effect
[13] = qHTS assay to test for compound auto fluorescence at 460 nm (blue) in HEK293 cells (AID 720678); note: % is set by controls: 0 for no effect and ±100 for the full control effect
Procedure, shortened: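 Auto fluorescence in the blue band was quantified as triamterene equivalency. HEK293 cells were seeded at 2,000/well, dosed after a 4-5 hr attachment, and kept overnight at 37C before the 405/460 nm reading.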

[14] = qHTS assay to test for compound auto fluorescence at 590 nm (red) in HEK293 cells (AID 720679); note: % is set by controls: 0 for no effect and ±100 for the full control effect
Procedure, shortened: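 Autofluorescence equivalency to Rose Bengal sodium, 540/590nm, in HEK293 cells exposed overnight to 23 nL compound per well.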

[15] = qHTS assay to test for compound auto fluorescence at 535 nm (green) in HEK293 cells (AID 720680); note: % is set by controls: 0 for no effect and ±100 for the full control effect
[16] = qHTS assay to test for compound auto fluorescence at 460 nm (blue) in HEK293 cell free culture (AID 720681); note: % is set by controls: 0 for no effect and ±100 for the full control effect
Procedure, shortened: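 Blue fluorescence (Ex 405/Em 460 nm, triamterene-equivalent) was read immediately after pin transfer of compound or DMSO into medium (DMEM, 10% FBS) without cells.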

[17] = qHTS assay to test for compound auto fluorescence at 535 nm (green) in HEK293 cell free culture (AID 720682); note: % is set by controls: 0 for no effect and ±100 for the full control effect
Procedure, shortened: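 Green-label autofluorescence (485 nm excitation, 535 nm emission) measured on compound added to cell-free culture medium (DMEM, 10% FBS). Output is expressed relative to fluorescein.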

[18] = qHTS assay to test for compound auto fluorescence at 590 nm (red) in HEK293 cell free culture (AID 720683); note: % is set by controls: 0 for no effect and ±100 for the full control effect
Procedure, shortened: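 Red-channel autofluorescence of compounds in culture medium (DMEM, 10% FBS), no cells, measured at 540/590 nm. Rose Bengal sodium is the reference fluorophore for equivalence.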

[19] = qHTS assay to test for compound auto fluorescence at 590 nm (red) in HepG2 cell free culture (AID 720684); note: % is set by controls: 0 for no effect and ±100 for the full control effect
Procedure, shortened: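 No cells present: MEM + 10% FBS only. Compound pinned in, red label read (540/590 nm). Activity = fluorescence equivalent to Rose Bengal sodium.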

[20] = qHTS assay to test for compound auto fluorescence at 460 nm (blue) in HepG2 cell free culture (AID 720685); note: % is set by controls: 0 for no effect and ±100 for the full control effect
Procedure, shortened: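 Cell-free plates of MEM plus 10% FBS received 23 nL compound or DMSO vehicle; blue-channel (405/460 nm) intensity scored against triamterene as reference fluorophore.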

[21] = qHTS assay to test for compound auto fluorescence at 535 nm (green) in HepG2 cell free culture (AID 720686); note: % is set by controls: 0 for no effect and ±100 for the full control effect
[22] = qHTS assay to test for compound auto fluorescence at 460 nm (blue) in HepG2 cells (AID 720687); note: % is set by controls: 0 for no effect and ±100 for the full control effect
Procedure, shortened: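 Blue-channel autofluorescence (Ex/Em 405/460 nm, triamterene-equivalent) was measured after 1 hr compound exposure at 37 C, 5% CO2. Cells were HepG2, plated overnight at 37 C in MEM plus 10% FBS.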

[23] = biological target: Glucocorticoid receptor (Homo sapiens) (UniProt P04150); assay: qHTS assay to identify small molecule agonists of the glucocorticoid receptor (GR) signaling pathway (AID 720691; active = well fitted activation curve with a large enough effect in the signal ratio in the repeat runs, not every such curve was filed as active; the % refers to the signal ratio; note: % is set by controls: 0 for no effect and ±100 for the full control effect)
Procedure, shortened: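 Cells: GR-bla HeLa, endogenous GR with stably integrated GRE-beta-lactamase reporter. Treatment 18 h, 37 C, compounds delivered in DMSO. Detection via LiveBLAzer B/G FRET substrate, 2 h RT, fluorescence intensity.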

[24] = biological target: Glucocorticoid receptor (Homo sapiens) (UniProt P04150); assay: qHTS assay to identify small molecule antagonists of the glucocorticoid receptor (GR) signaling pathway (AID 720692; active = well fitted inhibition curve with a large enough effect in the signal ratio in the repeat runs, not every such curve was filed as active; the % refers to the signal ratio; note: % is set by controls: 0 for no effect and ±100 for the full control effect)
Procedure, shortened: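 Quantitative HTS in antagonist format: HeLa cells expressing endogenous GR and a stably integrated GRE-bla reporter, stimulated with 5 nM dexamethasone (final) alongside test compounds for 18 h.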

[25] = qHTS assay to identify small molecule antagonists of the glucocorticoid receptor (GR) signaling pathway - cell viability counter screen (AID 720693); note: % is set by controls: 0 for no effect and ±100 for the full control effect; nearly all actives have a fitted effect of over 55% in size
[26] = qHTS assay for identifying genotoxic compounds that show differential cytotoxicity against isogenic chicken DT40 cell lines with known DNA damage response pathways - Rev3 mutant cell line (AID 743014); note: potency is the fitted concentration of half-maximal effect; nearly all actives have a fitted effect of over 55% in size
[27] = qHTS assay for identifying genotoxic compounds that show differential cytotoxicity against isogenic chicken DT40 cell lines with known DNA damage response pathways - Rad54/Ku70 mutant cell line (AID 743015); note: potency is the fitted concentration of half-maximal effect; nearly all actives have a fitted effect of over 60% in size
[28] = qHTS assay to identify small molecule antagonists of the androgen receptor (AR) signaling pathway - cell viability counter screen (AID 743033; note: % is set by controls: 0 for no effect and ±100 for the full control effect; nearly all actives have a fitted effect of over 45% in size)
[29] = qHTS assay to identify small molecule antagonists of the thyroid receptor (TR) signaling pathway - cell viability counter screen (AID 743064); note: % is set by controls: 0 for no effect and ±100 for the full control effect; nearly all actives have a fitted effect of over 50% in size
Procedure, shortened: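 GH3.TRE-Luc rat pituitary cells dosed after 4 hr plating, co-stimulated with T3 at 1 nM final, incubated 23.5 h at 37 C. Viability measured in the same wells by CellTiter-Fluor fluorescence after 30 min further at 37 C.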

[30] = tested on: thyroid hormone receptor (rat, GH3 cells); assay: qHTS assay to identify small molecule agonists of the thyroid receptor (TR) signaling pathway (AID 743066; calls by dose curve; note: % is set by controls: 0 for no effect and ±100 for the full control effect)
[31] = biological target: Estrogen receptor (Homo sapiens) (UniProt P03372); assay: qHTS assay to identify small molecule antagonists of the estrogen receptor alpha (ER-alpha) signaling pathway (AID 743069; active = well fitted curve in the direction sought with a large enough effect in the signal ratio in the repeat runs, not every such curve was filed as active; the % refers to the signal ratio; note: % is set by controls: 0 for no effect and ±100 for the full control effect)
Procedure, shortened: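 Fluorescence intensity from a beta-lactamase FRET substrate served as the read-out. Cells: HEK293 with stably integrated ER-alpha-UAS-bla reporter. Agonist 17beta-estradiol was co-added with compounds; incubation 18 hr at 37C, substrate 2 hr at room temperature.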

[32] = qHTS assay to identify small molecule antagonists of the estrogen receptor alpha (ER-alpha) signaling pathway - cell viability counter screen (AID 743074; calls by dose curve; note: % is set by controls: 0 for no effect and ±100 for the full control effect; nearly all actives have a fitted effect of over 45% in size)
[33] = biological target: Estrogen receptor (Homo sapiens) (UniProt P03372); assay: qHTS assay to identify small molecule agonists of the estrogen receptor alpha (ER-alpha) signaling pathway (AID 743075; calls by dose curve; note: % is set by controls: 0 for no effect and ±100 for the full control effect)
[34] = biological target: Estrogen receptor (Homo sapiens) (UniProt P03372); assay: qHTS assay to identify small molecule agonists of the estrogen receptor alpha (ER-alpha) signaling pathway using the BG1 cell line (AID 743079); note: % is set by controls: 0 for no effect and ±100 for the full control effect; nearly all actives have a fitted effect of over 20% in size
[35] = qHTS assay to identify small molecule antagonists of the estrogen receptor alpha (ER-alpha) signaling pathway using the BG1 cell line (AID 743080; calls by dose curve)
Procedure, shortened: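 Endogenous full-length ER-alpha in BG1-Luc-4E2 cells drives a stably integrated 4×ERE luciferase gene; compounds were tested against 17beta-estradiol over 21.5 h, with luminescence and multiplexed viability fluorescence recorded.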

[36] = qHTS assay to identify aromatase inhibitors - cell viability counter screen (AID 743084)

Acetylcholinesterase (Homo sapiens), sequence (P22303 whole entry, looked up): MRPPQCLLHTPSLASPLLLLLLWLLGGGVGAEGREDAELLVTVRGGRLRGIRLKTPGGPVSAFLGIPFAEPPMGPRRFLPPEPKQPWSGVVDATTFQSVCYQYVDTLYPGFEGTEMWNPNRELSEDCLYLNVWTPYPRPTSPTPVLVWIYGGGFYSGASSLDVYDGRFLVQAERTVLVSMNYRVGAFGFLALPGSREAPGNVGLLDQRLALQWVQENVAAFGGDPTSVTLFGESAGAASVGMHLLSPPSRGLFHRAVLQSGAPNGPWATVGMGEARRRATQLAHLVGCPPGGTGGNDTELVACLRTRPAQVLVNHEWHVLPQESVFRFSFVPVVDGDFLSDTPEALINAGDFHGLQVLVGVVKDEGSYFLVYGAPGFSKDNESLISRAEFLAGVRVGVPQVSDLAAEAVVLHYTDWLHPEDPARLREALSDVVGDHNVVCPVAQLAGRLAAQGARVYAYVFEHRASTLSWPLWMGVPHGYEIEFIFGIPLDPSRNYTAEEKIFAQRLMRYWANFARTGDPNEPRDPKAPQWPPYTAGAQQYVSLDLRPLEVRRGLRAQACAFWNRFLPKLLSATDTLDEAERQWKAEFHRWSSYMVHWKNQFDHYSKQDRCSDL
Estrogen receptor (Homo sapiens), sequence (P03372 whole entry, looked up): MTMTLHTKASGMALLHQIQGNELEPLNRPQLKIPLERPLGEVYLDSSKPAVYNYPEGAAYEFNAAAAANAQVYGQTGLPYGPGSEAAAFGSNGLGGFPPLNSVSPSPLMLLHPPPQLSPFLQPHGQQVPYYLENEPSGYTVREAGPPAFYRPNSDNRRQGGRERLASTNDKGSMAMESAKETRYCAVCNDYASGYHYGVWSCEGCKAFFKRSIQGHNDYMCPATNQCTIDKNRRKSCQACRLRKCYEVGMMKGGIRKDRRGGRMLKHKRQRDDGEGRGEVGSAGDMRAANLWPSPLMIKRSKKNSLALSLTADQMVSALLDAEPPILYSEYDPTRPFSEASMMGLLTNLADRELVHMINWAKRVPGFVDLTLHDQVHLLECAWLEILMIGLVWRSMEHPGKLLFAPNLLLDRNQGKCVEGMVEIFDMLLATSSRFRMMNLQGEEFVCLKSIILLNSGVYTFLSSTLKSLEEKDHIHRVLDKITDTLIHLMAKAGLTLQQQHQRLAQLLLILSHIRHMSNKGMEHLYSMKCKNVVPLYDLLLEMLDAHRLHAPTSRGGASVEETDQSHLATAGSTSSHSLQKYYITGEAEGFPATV
Glucocorticoid receptor (Homo sapiens), sequence (P04150 whole entry, looked up): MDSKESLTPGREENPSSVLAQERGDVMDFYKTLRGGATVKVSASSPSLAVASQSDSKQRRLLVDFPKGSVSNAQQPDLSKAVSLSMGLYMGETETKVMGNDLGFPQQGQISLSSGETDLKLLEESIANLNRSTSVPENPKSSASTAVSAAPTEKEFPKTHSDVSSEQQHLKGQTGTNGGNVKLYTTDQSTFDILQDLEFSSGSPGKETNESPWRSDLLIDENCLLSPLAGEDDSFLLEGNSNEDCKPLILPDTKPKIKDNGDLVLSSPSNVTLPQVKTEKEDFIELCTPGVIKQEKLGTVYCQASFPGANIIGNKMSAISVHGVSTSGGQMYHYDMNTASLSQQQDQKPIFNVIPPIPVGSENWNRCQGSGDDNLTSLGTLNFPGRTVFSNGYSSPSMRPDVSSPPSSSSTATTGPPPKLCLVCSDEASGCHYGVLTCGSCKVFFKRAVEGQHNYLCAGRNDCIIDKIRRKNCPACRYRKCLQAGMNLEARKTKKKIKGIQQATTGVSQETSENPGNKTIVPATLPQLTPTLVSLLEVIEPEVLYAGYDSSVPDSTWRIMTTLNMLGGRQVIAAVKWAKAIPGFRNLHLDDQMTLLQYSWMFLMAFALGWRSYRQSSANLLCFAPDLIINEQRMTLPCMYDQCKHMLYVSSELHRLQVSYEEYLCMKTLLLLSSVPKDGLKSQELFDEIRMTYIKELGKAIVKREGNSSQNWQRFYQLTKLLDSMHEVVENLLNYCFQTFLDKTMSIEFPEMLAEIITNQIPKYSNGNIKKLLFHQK
Aromatase (Homo sapiens), sequence (P11511 whole entry, looked up): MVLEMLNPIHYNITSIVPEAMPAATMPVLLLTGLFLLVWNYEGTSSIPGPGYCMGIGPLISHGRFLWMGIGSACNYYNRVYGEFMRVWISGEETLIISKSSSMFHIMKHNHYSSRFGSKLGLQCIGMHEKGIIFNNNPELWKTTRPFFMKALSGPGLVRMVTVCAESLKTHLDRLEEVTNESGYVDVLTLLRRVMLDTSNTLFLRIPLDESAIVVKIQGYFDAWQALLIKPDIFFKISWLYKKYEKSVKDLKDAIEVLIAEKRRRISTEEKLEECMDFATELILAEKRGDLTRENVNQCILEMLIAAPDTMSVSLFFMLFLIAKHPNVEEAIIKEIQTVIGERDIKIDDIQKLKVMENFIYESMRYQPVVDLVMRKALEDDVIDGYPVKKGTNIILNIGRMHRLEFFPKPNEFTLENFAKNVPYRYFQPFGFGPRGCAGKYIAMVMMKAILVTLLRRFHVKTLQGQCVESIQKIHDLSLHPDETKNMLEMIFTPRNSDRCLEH
Aryl hydrocarbon receptor (Homo sapiens), sequence (P35869 whole entry, looked up): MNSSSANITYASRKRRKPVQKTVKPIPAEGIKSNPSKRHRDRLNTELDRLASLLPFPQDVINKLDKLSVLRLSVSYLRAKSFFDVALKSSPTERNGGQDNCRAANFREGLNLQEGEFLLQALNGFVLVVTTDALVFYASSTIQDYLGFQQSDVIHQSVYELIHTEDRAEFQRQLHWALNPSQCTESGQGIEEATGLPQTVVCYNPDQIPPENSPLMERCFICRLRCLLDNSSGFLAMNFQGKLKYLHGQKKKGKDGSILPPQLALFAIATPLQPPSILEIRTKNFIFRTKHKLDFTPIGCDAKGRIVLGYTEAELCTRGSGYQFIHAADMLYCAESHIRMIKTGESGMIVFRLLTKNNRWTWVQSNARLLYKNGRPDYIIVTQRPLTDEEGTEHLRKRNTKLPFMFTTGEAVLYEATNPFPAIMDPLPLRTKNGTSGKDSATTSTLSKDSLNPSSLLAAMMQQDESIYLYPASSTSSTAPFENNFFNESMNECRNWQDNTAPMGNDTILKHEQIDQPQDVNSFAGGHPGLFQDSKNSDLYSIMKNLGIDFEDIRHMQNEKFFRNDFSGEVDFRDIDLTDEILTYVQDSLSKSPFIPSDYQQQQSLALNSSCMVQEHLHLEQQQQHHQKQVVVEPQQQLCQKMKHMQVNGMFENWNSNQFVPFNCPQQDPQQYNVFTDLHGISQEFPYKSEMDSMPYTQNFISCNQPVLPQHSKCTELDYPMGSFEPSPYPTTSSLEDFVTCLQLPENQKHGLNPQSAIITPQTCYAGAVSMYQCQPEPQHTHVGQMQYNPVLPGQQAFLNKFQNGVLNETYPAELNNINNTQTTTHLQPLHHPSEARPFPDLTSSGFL
Peroxisome proliferator-activated receptor gamma (Homo sapiens), sequence (P37231 whole entry, looked up): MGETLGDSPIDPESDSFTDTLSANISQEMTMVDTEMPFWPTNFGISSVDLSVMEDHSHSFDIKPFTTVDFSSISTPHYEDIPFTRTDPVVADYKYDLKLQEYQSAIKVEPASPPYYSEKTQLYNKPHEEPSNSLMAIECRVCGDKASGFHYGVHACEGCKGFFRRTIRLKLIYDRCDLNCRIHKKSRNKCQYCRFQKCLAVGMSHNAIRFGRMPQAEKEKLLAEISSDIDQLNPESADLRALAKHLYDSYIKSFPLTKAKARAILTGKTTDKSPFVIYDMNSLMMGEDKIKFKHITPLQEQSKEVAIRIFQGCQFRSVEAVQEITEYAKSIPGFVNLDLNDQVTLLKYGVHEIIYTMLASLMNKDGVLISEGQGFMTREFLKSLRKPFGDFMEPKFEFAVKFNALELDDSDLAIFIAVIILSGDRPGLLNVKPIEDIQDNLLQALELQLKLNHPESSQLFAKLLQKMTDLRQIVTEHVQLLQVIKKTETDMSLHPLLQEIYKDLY

C#C[C@]1(OC(=O)CCCCCC)CC[C@H]2[C@@H]3CCC4=CC(=O)CC[C@@H]4[C@H]3CC[C@@]21C
inactive: Potency [1] | outcome [2]

O=C(OC[C@H]1O[C@@H](OC(=O)c2cc(O)c(O)c(OC(=O)c3cc(O)c(O)c(O)c3)c2)[C@H](OC(=O)c2cc(O)c(O)c(OC(=O)c3cc(O)c(O)c(O)c3)c2)[C@@H](OC(=O)c2cc(O)c(O)c(OC(=O)c3cc(O)c(O)c(O)c3)c2)[C@@H]1OC(=O)c1cc(O)c(O)c(OC(=O)c2cc(O)c(O)c(O)c2)c1)c1cc(O)c(O)c(OC(=O)c2cc(O)c(O)c(O)c2)c1
inactive: activity change, negative = inhibition [3] -11.1% [at 23.8 µM] | activity change, negative = inhibition [4] -0.451% [at 23.6 µM]

CCN(CC)CCCC(C)Nc1c2ccc(Cl)cc2nc2ccc(OC)cc12 (stereo unspecified)
inactive: Potency [4]

CC[C@@]1([C@@H]2O[C@@H]([C@H]3O[C@@](O)(CO)[C@H](C)C[C@@H]3C)C[C@@H]2C)CC[C@H]([C@]2(C)CC[C@]3(C[C@H](O)[C@@H](C)[C@@H]([C@@H](C)[C@@H](OC)[C@H](C)C(=O)O)O3)O2)O1 (stereo in doubt)
inactive: Potency (Aromatase (Homo sapiens)) | outcome [5]

CCC(=O)O[C@H]1[C@@H](N2CCCCC2)C[C@H]2[C@@H]3CC[C@H]4C[C@H](OC(C)=O)[C@@H](N5CCCCC5)C[C@]4(C)[C@H]3CC[C@@]21C
active: Potency [26] 3.35 µM | Potency [27] 3.76 µM
inactive: Potency [6] | outcome [7] | Potency [8] | outcome [9] | Potency [10] | outcome [11] | outcome [12] | outcome [13] | outcome [14] | outcome [15] | outcome [16] | outcome [17] | outcome [18] | outcome [19] | outcome [20] | outcome [21] | outcome [22] | outcome [23] | Potency [24] | Potency [25] | Potency [28] | Potency [29] | outcome [30] | outcome [31] | Potency [32] | Potency [33] | Potency [34] | outcome [35] | Potency (Aromatase (Homo sapiens)) | outcome [36] | outcome [5] | outcome [2]
